# RBX1-CUL1 inh: inhibitors of human ROC1-CUL1 ubiquitin ligase activity. P62877+Q13616. in vitro K48 di-Ub FRET, acceptor:donor ratio, 45 min. inhibition, % at 10 µM. actives 0.6% (n = 140,000); in the data active = inhibition above about 25%
# Target sequence (P62877 whole entry, looked up): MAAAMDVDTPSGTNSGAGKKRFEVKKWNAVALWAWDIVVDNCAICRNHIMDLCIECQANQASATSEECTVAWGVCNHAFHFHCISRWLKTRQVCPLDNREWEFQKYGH
# Target sequence (Q13616 whole entry, looked up): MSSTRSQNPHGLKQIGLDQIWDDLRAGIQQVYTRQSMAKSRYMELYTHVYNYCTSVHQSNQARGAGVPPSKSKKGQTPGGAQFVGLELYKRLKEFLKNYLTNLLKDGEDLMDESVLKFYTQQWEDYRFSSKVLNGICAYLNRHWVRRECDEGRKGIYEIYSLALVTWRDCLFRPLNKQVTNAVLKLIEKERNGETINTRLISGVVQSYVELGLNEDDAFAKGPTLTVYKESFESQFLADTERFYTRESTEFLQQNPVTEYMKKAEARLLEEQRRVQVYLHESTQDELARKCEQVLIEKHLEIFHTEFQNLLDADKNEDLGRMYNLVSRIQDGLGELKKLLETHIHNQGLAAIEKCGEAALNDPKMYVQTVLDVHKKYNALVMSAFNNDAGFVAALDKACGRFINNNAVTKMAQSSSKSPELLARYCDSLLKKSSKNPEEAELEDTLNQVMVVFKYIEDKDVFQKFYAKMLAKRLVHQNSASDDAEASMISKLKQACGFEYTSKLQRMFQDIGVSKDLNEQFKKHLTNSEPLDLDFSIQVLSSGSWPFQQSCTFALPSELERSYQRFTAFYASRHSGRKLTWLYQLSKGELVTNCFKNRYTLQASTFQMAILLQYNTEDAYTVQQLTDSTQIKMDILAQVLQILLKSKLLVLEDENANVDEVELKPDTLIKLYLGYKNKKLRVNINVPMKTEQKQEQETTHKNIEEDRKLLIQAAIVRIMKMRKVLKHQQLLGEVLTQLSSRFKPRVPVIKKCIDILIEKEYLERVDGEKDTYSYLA
# An asterisk follows results filed as active. Many of the other results were omitted from the sample, so hits are more common in it than they were.
SMILES,RBX1-CUL1 inh
COc1ccc(OC)c(NS(=O)(=O)c2cccc3cccnc23)c1,0.8
Cc1ccc(F)cc1CNC1CCN(c2ccc(C(=O)NCCN3CCOCC3)cc2)CC1,-0.4
Nc1ncc(CN2CCN(Cc3ccsc3)C(CCO)C2)cn1 (stereo not given),1.1
COc1cc(NCCCCCN)c2ncccc2c1,26.1*
Cc1ccc(S(=O)(=O)N=NC2CCSCC2)cc1,-0.7
CCOC(=O)C1C(=N)Oc2cc(C)oc(=O)c2C1c1ccccc1F (stereo not given),7.6
Cc1c(C)n2c3c(=O)n(C)c(=O)n(C)c3nc2n1-c1cccc(O)c1,1.3
O=C1NN(c2ccc(Br)cc2)C(=O)/C1=C\c1ccc(F)cc1,86.3*
CCCOC1CCCN(C(=O)Cn2nnnc2CN2CCCCCC2)C1 (stereo not given),3.2
O=C(CCC(=O)Nc1ccccc1)NNC(=O)Nc1ccccc1,0.5
CCOC(=O)C1=C(C)N=c2s/c(=C/c3cc(Br)c(O)c(Br)c3)c(=O)n2C1c1ccc(Cl)cc1 (stereo not given),82.6*
O=C(NCCC1CCCCO1)c1coc(CN2CCN(c3ncccn3)CC2)n1 (stereo not given),6.1
CCOC(=O)C1=C(C)N=c2s/c(=C/c3ccoc3)c(=O)n2C1c1ccc(OC)cc1 (stereo not given),9.0
Cc1ccccc1NS(=O)(=O)Cc1c(F)cccc1Cl,3.1
O=C(O)c1cc(N2C(=O)/C(=C\c3ccc(-c4ccc(Br)cc4)o3)C=C2c2ccccc2)ccc1O,97.1*
Cc1ccccc1CC(C1CCN(C(=O)c2ccc3ncccc3c2)CC1)N(C)C(=O)Cn1cccn1 (stereo not given),-0.9
CC1(C)Oc2ccccc2C(=O)C1Br (stereo not given),10.2
CCCN1C(=O)/C(=C/c2cc(-c3ccccc3)n(-c3ccc(C(=O)OCC)cc3)c2-c2ccccc2)C(=O)N(c2ccccc2)C1=S,18.1
O=C1c2ccccc2C(=O)C(O)(O)C1(O)O,99.9*
CCOc1cc(/C=C2\C(=O)NN(c3ccccc3)C2=O)cc(Br)c1OCc1ccccc1C,29.6*
CSc1ccc2ccccc2c1C(=O)N(C(C)C)C(C)C,-5.7
COC(=O)c1cc(-c2ccc(/C=C3/C(=O)NN(c4ccc(C)cc4)C3=O)o2)ccc1Cl,13.0
O=C(O)CCNc1cccc2ncccc12,80.8*
OC(c1ccc2c(c1)CN(Cc1cccnc1)CCO2)C(c1ccccc1)c1ccccc1 (stereo not given),0.6
O=C1CC(c2ccccc2)CC(=O)C1=C1SC2=C(SCc3ccccc3CS2)S1 (stereo not given),1.2
SMILES,RBX1-CUL1 inh
COC(=O)c1ccc(C(=O)OC)c(NC(=O)c2ccc(Br)cc2)c1,-8.9
COc1ccc(CNC(=O)C2CCN(c3nc(C)c4ccc(S(C)(=O)=O)cc4n3)CC2)cc1,2.2
Cc1ccc(NC(=O)/C=C/c2ccc(Cl)cc2)c(Br)c1,-8.3
COc1ccccc1C1C2=C(N=c3s/c(=C\c4ccccc4O)c(=O)n31)c1ccccc1CC2 (stereo not given),-6.9
COc1cc(/C=C2\C(=O)NN(c3ccccc3)C2=O)cc(I)c1OCCCOc1ccc(Cl)cc1,0.2
CCCCN1C(=O)/C(=C/c2ccc3c(c2)OCO3)C(=O)N(Cc2ccco2)C1=S,101.4*
COc1cccc(CNc2ccc(N3CCOCC3)cc2)c1OC,10.7
O=C(Nc1cc2nc3ccccc3nc2cc1NC(=O)c1cccc([N+](=O)[O-])c1)c1cccc([N+](=O)[O-])c1,0.2
CC1=C(C(=O)NCc2nc(NCCCc3ccccc3)c3ccccc3n2)OCCO1,2.8
Cc1ccc(NC(=O)CN2C(=O)S/C(=C\c3ccc(N4CCCC4)c(F)c3)C2=O)c(C)c1,-5.6
COc1cc(/C=C2/C(=O)NN(c3ccc(F)cc3)C2=O)cc(Br)c1OC(C)=O,11.4
CCc1ccc2c(c1)=C(c1sc(N(C)c3ccc(Cl)cc3)nc1O)C(=O)N=2,0.3
COC(=O)c1cccc2c1N[C@@H](c1ccncc1)[C@H]1CC=C[C@@H]21,0.4
Cc1nn(C)c(C)c1CCC(=O)NCc1nc(-c2ccc(NC(=O)Cc3ccccc3)cc2)oc1C,39.3*
O=C(Nc1ccc2nc(SCC(=O)N3CCCC3)sc2c1)c1cccc(Cl)c1,-2.1
O=C1NN(c2ccc(Br)cc2)C(=O)/C1=C\C=C\c1ccco1,3.9
Oc1cc(-n2cccn2)c(O)c2ccccc12,42.1*
O=c1/c(=C\c2ccc(F)cc2)sc2n1C(c1ccc(Cl)cc1Cl)C1=C(N=2)c2ccccc2CC1 (stereo not given),-5.1
C=C(C)Cn1c(SCC(=O)Nc2nccs2)nc2sc3c(c2c1=O)CCC3,11.1
CCC(C)NC(=O)C1CCN(S(=O)(=O)N(C)C)CC1 (stereo not given),0.6
COc1c(Cl)ccc(S(=O)(=O)N2CCN(c3ccccc3)CC2)c1Cl,3.9
COc1ccc(-c2ccc3c(N)c(C(=O)Nc4cc(Cl)ccc4C)sc3n2)cc1,-2.2
CCOc1cc(/C=C2/C(=O)NN(c3ccc(I)cc3)C2=O)cc(Br)c1OC(C)=O,65.8*
CCn1ccnc1CN1CCC(CO)(Cc2cccc(OC)c2)CC1,-3.7
O=C(O)Cn1cc(/C=C2\SC(=Nc3ccccc3)N(c3ccccc3)C2=O)c2ccccc21,96.6*
SMILES,RBX1-CUL1 inh
N#Cc1ccccc1N1CCN([C@@H]2c3ccccc3C3(CCNCC3)[C@H]2O)CC1,-1.8
CN1CCN(C2CC(=O)N(c3ccc(Oc4ccccc4)cc3)C2=O)CC1 (stereo not given),0.3
Cc1ccc(N2C(=O)C(=O)N=C(Cl)C2Cl)cc1 (stereo not given),5.3
CS(=O)(=O)C#Cc1ccccc1,51.8*
Cc1ccc(N2C(=O)/C(=C/c3cc(C)n(-c4ccccc4)c3C)C(=O)N(c3ccccc3)C2=S)cc1C,0.5
Cc1nc(C2CCCNC2)cc(N(C)Cc2csc(-c3cccs3)n2)n1 (stereo not given),8.5
Clc1cccc(CNCC2CCNCC2)c1,-3.9
COc1ccc(C(OC(=O)c2ccc(F)cc2)c2nccc3ccccc23)cc1 (stereo not given),-8.6
O=C1NN(c2ccc(Cl)cc2)C(=O)/C1=C/c1ccc2c(c1)OCO2,7.7
O=C(O)/C=C/c1cc(Br)ccc1OCc1ccc(F)cc1,6.0
Cc1cc(/C=C2/SC(=S)N(CC(=O)O)C2=O)c(C)n1-c1ccccc1,15.8
Cc1ccc(NC(=O)CN2C(=O)S/C(=C\c3cccn3-c3cccc(C(=O)O)c3)C2=O)c(C)c1,72.3*
CN1C(=N)C(C(=O)c2ccccc2)C=NC1=S (stereo not given),0.6
NC(=O)c1c(-c2ccc(Cl)cc2Cl)csc1NC(=O)C1CCCO1 (stereo not given),9.3
COc1cc(NS(=O)(=O)c2ccc(NS(=O)(=O)c3ccccc3)cc2)nc(OC)n1,-5.5
COc1ccc(-c2cc(C(F)(F)F)c(C#N)c(SCC(=O)Nc3ccc(Br)cc3)n2)cc1,4.3
COC(=O)c1ccccc1-c1ccc(/C=C2\C(=O)NN(c3ccc(Br)cc3)C2=O)o1,10.9
